M1 ag parental – nonselective activator or artifact in parental CHO-K1 cells | activation, % at 3 µM | Fluo-8 calcium fluorescence; scaled to maximal ATP response, vehicle zero | 360,000 tested, 0.48% active; in the data active = activation above about 15%;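 note: untransfected CHO-K1 host cells lacking M1 receptor as counterscreen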
NTR1 ag – activates human neurotensin receptor 1. P30989. NTR1-U2OS beta-arrestin-GFP spot imaging, agonist mode. activation, % at 20 µM. 330,000 tested, 0.17% active. AID 493036;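 active = activation at or above 40% of the spot to cytoplasm intensity ratio, with at least 20 cells analyzed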;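 note: 0% = DMSO without peptide and 100% = 100 nM NTR1 peptide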
CHO-K1 Ca antag – M1 antagonist counterscreen hit in parental CHO-K1 cells; ATP-induced calcium, Fluo-8 fluorescence; inhibition, % at 3 µM; 360,000 tested, 0.6% active; AID 602250;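 active = inhibition above a per-plate cutoff, the plate's mean sample inhibition plus 3 SD, cut at about 24% in these data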;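 note: 0% = DMSO plus EC80 ATP and 100% = DMSO alone without ATP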
ANO1 block – blocks the mouse calcium-activated chloride channel TMEM16A | HEK293 TMEM16A/YFP iodide influx fluorescence, ionomycin | normalized B-score (activity score, 25-100; higher = stronger inhibition) at 10 µM | 310,000 tested, 1.2% active;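 active = ratio plate-corrected score three or more library SD toward inhibition, starting fluorescence score within five deviations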;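 note: score derived from kinetic fluorescence span divided by baseline fluorescence per well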
Target sequence (Q8BHY3 whole entry, looked up): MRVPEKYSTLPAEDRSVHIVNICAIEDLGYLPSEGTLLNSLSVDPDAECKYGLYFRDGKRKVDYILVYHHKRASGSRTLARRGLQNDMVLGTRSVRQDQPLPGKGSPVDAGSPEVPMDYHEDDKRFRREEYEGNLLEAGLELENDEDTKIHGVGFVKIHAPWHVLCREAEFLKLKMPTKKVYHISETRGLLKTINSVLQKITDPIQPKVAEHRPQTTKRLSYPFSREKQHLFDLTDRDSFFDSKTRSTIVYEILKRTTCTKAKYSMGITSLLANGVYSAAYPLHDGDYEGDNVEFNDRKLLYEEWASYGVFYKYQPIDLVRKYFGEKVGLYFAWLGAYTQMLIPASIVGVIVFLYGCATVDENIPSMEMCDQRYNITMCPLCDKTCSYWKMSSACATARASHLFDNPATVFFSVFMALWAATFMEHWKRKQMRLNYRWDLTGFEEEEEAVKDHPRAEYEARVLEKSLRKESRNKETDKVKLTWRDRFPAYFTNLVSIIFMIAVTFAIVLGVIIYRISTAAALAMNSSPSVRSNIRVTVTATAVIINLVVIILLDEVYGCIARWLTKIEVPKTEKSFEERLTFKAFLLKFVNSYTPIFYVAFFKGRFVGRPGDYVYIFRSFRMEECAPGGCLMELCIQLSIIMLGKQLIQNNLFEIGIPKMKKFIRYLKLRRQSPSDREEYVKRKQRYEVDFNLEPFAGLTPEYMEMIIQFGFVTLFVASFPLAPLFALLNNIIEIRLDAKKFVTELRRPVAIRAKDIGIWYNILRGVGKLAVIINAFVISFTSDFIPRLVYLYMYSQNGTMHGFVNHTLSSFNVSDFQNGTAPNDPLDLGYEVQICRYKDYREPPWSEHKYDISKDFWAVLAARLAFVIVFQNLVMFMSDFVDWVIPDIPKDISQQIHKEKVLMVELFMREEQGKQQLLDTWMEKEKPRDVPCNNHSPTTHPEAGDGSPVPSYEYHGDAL
CHO-K1 Ca PAM – counter-screen for M1 PAMs: effect in parental CHO-K1 cells; 360,000 tested, 0.02% active; AID 602247; ATP EC20, Fluo-8 calcium fluorescence; 0% at ATP EC20, 100% at ATP max; activation, % at 3 µM;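 active = activation above the run cutoff, the mean activation of all test compounds plus 3 SD, cut at about 40% in these data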;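 note: peak over basal fluorescence ratio in a 140 s read after ATP addition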
TMEM16A act – activates or potentiates the mouse TMEM16A chloride channel | Q8BHY3 | B-score at 10 µM | HEK293 TMEM16A/YFP-H148Q/I152L, iodide quench fluorescence; hits give low values | 340,000 tested, 0.3% active;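 active = fluorescence-ratio B-score plate-corrected deviation score at least 3 library SD below zero, with starting fluorescence score within 5 deviations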;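 note: channel opened by trigger with iodide after compound preincubation; score built on the fluorescence ratio of max minus min over baseline; more negative score means more quench and so TMEM16A activation or potentiation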
* marks the source's active call; other numbers are inactive results; i = inactive; · = not tested or not shown. In the library only some 2.2% were active in any assay of this set; here they are far more common.

SMILES | M1 ag parental | NTR1 ag | CHO-K1 Ca antag | ANO1 block | CHO-K1 Ca PAM | TMEM16A act
Cc1ccc([N+](=O)[O-])cc1NC(=O)Nc1cccc(F)c1 | 13 | 22 | 26* | · | -22 | i
Cc1c(O)cc2c(c1O)C(=O)CC(c1ccccc1)O2 (stereo not given) | 26* | 7 | 85* | 100* | -14 | -6.5*
Cc1ccc2nc(SCn3nnc4ccccc4c3=O)[nH]c2c1 | 1 | 3 | -15 | i | 24 | i
Cc1ccccc1NC(=O)C(C)OC(=O)CCC(=O)c1ccccc1 (stereo not given) | 0 | · | 13 | · | -9 | ·
O=C(NCCN1CCC(n2c(=O)[nH]c3ccccc32)CC1)c1ccc(F)c(F)c1 | 1 | · | -2 | · | -2 | ·
c1ccc(CC2CCN(c3nnnn3-c3ccccc3)CC2)cc1 | 1 | 2 | 4 | 100* | 11 | i
Cc1ccc2cc(C#N)c(SCC(=O)NNC(=O)Cc3ccccc3)nc2c1 | 0 | · | 25* | · | -16 | i
CN(C)c1ccc(NC(=O)Nc2cccc(Cl)c2)cc1 | 8 | 3 | 16 | i | 4 | i
Cc1occc1C(=O)N1CCN(C(=O)C2CCCO2)CC1 (stereo not given) | -1 | 0 | 7 | i | 5 | i
CCCC(=O)N(Cc1cc2cc(OC)ccc2[nH]c1=O)c1ccc(OC)cc1 | 2 | · | -4 | · | 1 | ·
COc1cc(/C=C2/SC(=S)NC2=O)ccc1OS(=O)(=O)c1ccc(C)cc1 | 11 | 12 | 25* | i | -4 | i
CCOC(=O)c1nnn(-c2nonc2N)c1CN1CCCCCC1 | 1 | 0 | -8 | i | 29 | i
Cc1cc(C)c2nc(-c3ccccn3)cc(C(=O)Nc3ccc(S(=O)(=O)Nc4cc(C)on4)cc3)c2c1 | 0 | 0 | -4 | 25* | 4 | i
Cc1ccc(N2CCN(S(=O)(=O)c3ccc(F)c(C)c3)CC2)c(C)c1 | 1 | -1 | -10 | i | 19 | -11*
COC(=O)c1cccc(NC(=S)Nc2cc(Cl)ccc2OC)c1 | 1 | 1 | 1 | i | 12 | i
CCOC(=O)C1CCN(S(=O)(=O)c2ccc(C(=O)OC)cc2)CC1 | 0 | -1 | -4 | i | -13 | -13*
Clc1ccc(-c2nnc(SCc3nc(-c4ccccc4)no3)o2)cc1 | 0 | 2 | -2 | i | 13 | -4.7*
N#C/C(=C/c1ccc(N2CCOCC2)o1)C(=O)Nc1ccccc1 | 61* | · | 20 | · | -3 | i
O=C1NC[C@H](CCCCN2C[C@H](Cc3ccc(O)cc3)N(CC3CCCCC3)C(=O)C2=O)N(CC2CCCCC2)C1=O | 1 | · | -10 | · | 7 | ·
COC(=O)c1ccc(C2C(C(=O)Nc3ccc(C)cc3C)=C(C)Nc3ncnn32)cc1 (stereo not given) | 0 | -1 | 24* | i | -7 | i
CC(CCC(=O)NN)C1CCC2C3CCC4CC(O)CCC4(C)C3CCC12C (stereo not given) | 1 | · | -16 | · | 25 | i
CCCc1ccc(Oc2cn[nH]c2-c2ccc(O)c(C)c2O)cc1 | 1 | 8 | 14 | 100* | -11 | i
O=C(Nc1ccc2nc(-c3ccccc3)oc2c1)c1ccco1 | 1 | -6 | -6 | i | 10 | -14*
O=C(c1ccco1)N1N=C(c2ccc3nccnc3c2)CC1c1ccccc1 (stereo not given) | 4 | 0 | -38 | i | 47* | i
Cc1ccc(S(=O)(=O)N2CCC(C(=O)N/N=C/c3ccncc3)CC2)cc1 | -1 | 1 | 24* | i | -8 | i
SMILES | M1 ag parental | NTR1 ag | CHO-K1 Ca antag | ANO1 block | CHO-K1 Ca PAM | TMEM16A act
CCc1nc(CN2CCCC(C(=O)c3ccc4c5c(cccc35)CC4)C2)c(C)[nH]1 (stereo not given) | 0 | -1 | 25* | i | -9 | i
O=C(c1ccc(Oc2ccc([N+](=O)[O-])cc2Cl)cc1)N1CCCC1 | 3 | 3 | -10 | i | 17 | i
CCOC(=O)CCC(=O)NNC(=O)c1ccc(NC(=O)c2ccccc2)cc1 | 0 | -1 | -8 | i | 9 | -6.8*
CCOC(=O)C1CCCN(C(=O)N2CCOCC2)C1 (stereo not given) | 0 | -1 | -6 | 25* | 17 | i
CSCC(=O)NS(=O)(=O)c1ccc(C)cc1 | 0 | -1 | 28* | i | -17 | i
CN(C)c1ccc(/C=C/c2nc3ccccc3c(=O)n2-c2ccc(C(=O)O)cc2)cc1 | 17* | -1 | 2 | i | -4 | i
CCOc1ccccc1N1Cc2ccccc2C1 | 0 | -2 | -3 | i | 3 | -5.5*
O=c1cc(CN2CCCc3ccccc32)nc2sccn12 | 0 | -1 | 6 | i | 6 | -11*
COc1cc(/C=N/N=C(/N)c2nonc2N)cc(Br)c1OCc1ccccc1C | 0 | 7 | -12 | i | 17 | i
COc1ccc(CN2C(=O)c3ccccc3C(/C=N\OCc3ccc(F)cc3)C2=O)cc1 (stereo not given) | 0 | 0 | -8 | 25* | 0 | i
CCC(Oc1ccccc1)C(=O)OCC(=O)Nc1sccc1C(N)=O (stereo not given) | 17* | 4 | 6 | · | -19 | i
CCOC(=O)c1c(NC(=O)CN2CCN(S(=O)(=O)c3cc(Cl)ccc3Cl)CC2)sc(C(=O)N(C)C)c1C | 1 | · | -12 | · | 0 | ·
CC(=O)c1ccc(OCCCC(=O)N(CCC2=CCCCC2)c2c(N)n(Cc3ccccc3)c(=O)[nH]c2=O)cc1 | 10 | 0 | 4 | i | 13 | i
COC(=O)CCCn1c(C)cc(C(=O)CCl)c1C | 1 | -1 | -5 | i | 9 | i
CN(C)C(=O)CCc1ccc2c3c([nH]c2c1)[C@]1(C)[C@@H](C(=O)N2CCOCC2)C[C@H](CC(=O)NCCN2CCOCC2)C(=O)N1CC3 | 0 | 2 | 24* | · | -15 | ·
Cc1c(Cl)sn(-c2ccc(Cl)cc2)c1=O | 1 | 1 | 5 | · | -4 | -14*
CCN(CC)S(=O)(=O)c1cccc(-c2nnc(SCC(=O)c3cc(C)n(C)c3C)o2)c1 | 0 | 6 | -9 | i | 14 | i
NC(Cc1ccc(Cl)cc1)c1csc(Nc2ccc(-c3ccccc3)nn2)n1 (stereo not given) | 13 | · | 8 | · | 20 | ·
S=C(NCCCc1ccccc1)Nc1ccccc1 | 5 | 0 | -11 | i | 6 | i
CCOC(=O)[C@]12CCC=C1N(Cc1ccc(Cl)cc1Cl)C(=O)[C@H](CC(=O)NCc1ccc(C)o1)C2 | 1 | · | -19 | · | 19 | ·
CCOc1cc(C(=O)NC(CC(=O)O)c2ccc(OC3CCCC3)cc2)cc(OCC)c1OCC (stereo not given) | 3 | 0 | 32* | i | 2 | i
OC(COC(c1ccc(Cl)cc1)c1ccc(Cl)cc1)CN1CCc2ccccc2C1 (stereo not given) | 16* | 8 | -7 | i | 29 | i
O=C(O)CN1C(=O)/C(=C\c2cccc(OC(=O)c3ccco3)c2)SC1=S | 1 | 0 | -4 | i | 9 | i
